Among the test systems are NCI-H23 lung; NCI-H226 lung; NCI-H322M lung; HOP-62 NSCLC; NCI-H460 lung; HOP-92 NSCLC; NCI-H522 lung; A549/ATCC NSCLC; 786-0 renal; COLO 205 colon; DU-145 prostate; K-562 leukemia; MALME-3M melanoma; MDA-MB-231 breast; RXF 393 renal; SF-268 CNS; SF-295 CNS; SF-539 CNS; UACC-257 melanoma; M14 melanoma.
Common to all, as to test: NCI-60 one-dose screen, 48 h (100 = growth as untreated, 0 = no growth, -100 = all killed)
What all share (details): 10 µM unless noted

The panel holds about 83,000 compounds, 20% with a hit somewhere; the sample as a whole holds those more often.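 Treatment: one concentration, 48 hours, 96-well format. Scoring: percent growth, with anything below 10 considered active.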 A number with no mark means an inactive call. Active and inactive are the calls of the source.

On to `O=C(CC1(O)C(=O)Nc2ccc(Br)cc21)c1ccc(C(=O)NCC2CCC3(CC2)OOC2(CCCCC2)OO3)cc1` (stereo not given), for which the growth in the experiment on NCI-H23 lung was 53.7%; with NCI-H226 lung it was 61.3%; with NCI-H322M lung, 80.1%; in the experiment with HOP-62 NSCLC, 31%; in the experiment on NCI-H460 lung, 36.4%; with HOP-92 NSCLC, -46.3% (active). Further, the growth in the experiment with NCI-H522 lung is 6.67% (active); in the experiment with A549/ATCC NSCLC, 36.7%; in the experiment with 786-0 renal it was -7.61% (active); in the experiment with COLO 205 colon it was 51.4%; in the experiment on DU-145 prostate it was 59.1%; in the experiment with K-562 leukemia it was -61% (active). Further, the growth in the experiment on MALME-3M melanoma is -7.48% (active); in the experiment with MDA-MB-231 breast, 56.8%; with RXF 393 renal it was 69.5%; in the experiment with SF-268 CNS, 47.8%; in the experiment with SF-295 CNS it was 69.1%; in the experiment on SF-539 CNS, 55%. Further, the growth was 49.4% with UACC-257 melanoma and 61.6% in the experiment on M14 melanoma.
Take `O=C(CCl)c1ccc([N+](=O)[O-])o1`: the growth in the experiment on NCI-H23 lung is 5.38% (active); with NCI-H226 lung, 42.9%; in the experiment with NCI-H322M lung, 98.4%; in the experiment with HOP-62 NSCLC it was 86.4%; in the experiment on NCI-H460 lung, 76.3%; with HOP-92 NSCLC, -56% (active). Besides, the growth is -56.7% (active) in the experiment on NCI-H522 lung; 106% in the experiment with A549/ATCC NSCLC; -28.7% (active) in the experiment on 786-0 renal; -86% (active) with COLO 205 colon; -30.8% (active) in the experiment with DU-145 prostate; -36.7% (active) in the experiment with K-562 leukemia. Further, the growth in the experiment with MALME-3M melanoma was -54.6% (active); in the experiment with MDA-MB-231 breast it was 64.6%; in the experiment on RXF 393 renal it was -48.2% (active); with SF-268 CNS it was 1.57% (active); in the experiment with SF-295 CNS, 92.2%; in the experiment on SF-539 CNS, 2.78% (active). In addition, the growth was -49.3% (active) in the experiment on UACC-257 melanoma and -11.5% (active) with M14 melanoma.
In the case of `NC(=O)C(Br)c1ccccc1` (stereo not given), the growth with NCI-H23 lung was 89.9%; in the experiment on NCI-H226 lung, 88.7%; in the experiment with NCI-H322M lung, 99.6%; in the experiment on HOP-62 NSCLC it was 103%; in the experiment on NCI-H460 lung it was 108%; in the experiment on HOP-92 NSCLC, 99.6%. The growth in the experiment with NCI-H522 lung was 53.5%; with A549/ATCC NSCLC it was 91.8%; in the experiment on 786-0 renal, 107%; in the experiment with COLO 205 colon it was 103%; with DU-145 prostate, 103%; in the experiment with K-562 leukemia it was 84.3%. In addition, the growth in the experiment on MALME-3M melanoma is 74.9%; in the experiment with MDA-MB-231 breast, 87.8%; with RXF 393 renal, 104%; with SF-268 CNS, 79.6%; in the experiment with SF-295 CNS, 97%; in the experiment with SF-539 CNS, 109%. In addition, the growth with UACC-257 melanoma is 83.3%; in the experiment on M14 melanoma it was 73.3%.
As to `COC(=O)[C@@H](C)C[C@H](Cc1ccccc1)NC(=O)c1cccc([C@@H](C[C@H](C(C)C)N(C)C(=O)[C@@H](NC(=O)[C@H]2CCCCN2C)C(C)C)OC(C)=O)n1`, the growth in the experiment on NCI-H23 lung was 38.9%; with NCI-H226 lung it was 68.1%; in the experiment with NCI-H322M lung, 47.6%; in the experiment with HOP-62 NSCLC, 23.2%; in the experiment on NCI-H460 lung it was 7.05% (active); with HOP-92 NSCLC, 53.7%. In addition, the growth with NCI-H522 lung is -22.2% (active); in the experiment on A549/ATCC NSCLC, 14.2%; with 786-0 renal it was 14.4%; with COLO 205 colon, -54.5% (active); in the experiment on DU-145 prostate, 10.5%; with K-562 leukemia, 7.86% (active). Besides, the growth in the experiment on MALME-3M melanoma is 77.9%; in the experiment on MDA-MB-231 breast, -4.66% (active); in the experiment with RXF 393 renal, 46.1%; in the experiment with SF-268 CNS, 30.8%; with SF-295 CNS, 6.28% (active); in the experiment with SF-539 CNS, 2.03% (active). Also, the growth in the experiment with UACC-257 melanoma is 49.7%; in the experiment on M14 melanoma it was -10.9% (active).
Take `NC(=S)c1cn(C2OC(CO)C(O)C2O)c2ncnc(N)c12` (stereo not given): the growth in the experiment with NCI-H23 lung is -38.8% (active); in the experiment with NCI-H226 lung, -12.7% (active); in the experiment on NCI-H322M lung, -17% (active); in the experiment on HOP-62 NSCLC, -30% (active); in the experiment on NCI-H460 lung, 3.97% (active); with HOP-92 NSCLC, -4.97% (active). Besides, the growth in the experiment with NCI-H522 lung was -38.6% (active); in the experiment on A549/ATCC NSCLC, 4.83% (active); in the experiment with 786-0 renal it was -15.9% (active); in the experiment on COLO 205 colon, -47% (active); in the experiment with DU-145 prostate it was -18.8% (active); in the experiment on K-562 leukemia, -42.3% (active). For the same compound, the growth in the experiment with MALME-3M melanoma is -30.5% (active); in the experiment with MDA-MB-231 breast, -9.11% (active); in the experiment with RXF 393 renal, -55.9% (active); in the experiment with SF-268 CNS it was -20.9% (active); with SF-295 CNS, -3.13% (active); in the experiment on SF-539 CNS, -53.1% (active). The figures for the growth in the experiment with UACC-257 melanoma and in the experiment with M14 melanoma were -1.27% (active) and -57.9% (active), respectively.
Turning to `O=C1C(=Cc2cn(Cc3ccccc3)c3ccccc23)C(=O)N(Cc2ccccc2)C(=O)N1Cc1ccccc1`, the growth in the experiment on NCI-H23 lung is 87.8%; in the experiment on NCI-H226 lung, -49.4% (active); with NCI-H322M lung it was 105%; in the experiment on HOP-62 NSCLC, 85.5%; in the experiment with NCI-H460 lung it was 36%; in the experiment on HOP-92 NSCLC, 90.9%. The growth was 87.6% in the experiment with NCI-H522 lung; 80.1% in the experiment with A549/ATCC NSCLC; 93.3% in the experiment with 786-0 renal; 26.4% in the experiment on COLO 205 colon; 110% in the experiment with DU-145 prostate; 81.5% in the experiment with K-562 leukemia. The growth in the experiment on MALME-3M melanoma was 105%; in the experiment with MDA-MB-231 breast it was 89.3%; with RXF 393 renal, 57.6%; with SF-268 CNS, 87.5%; with SF-295 CNS it was 34.4%; in the experiment on SF-539 CNS it was 83.5%. Moreover, the growth in the experiment with UACC-257 melanoma is 52.9%; in the experiment with M14 melanoma, 104%.
Take `CCOC(=O)[C@@H](C)C[C@H](Cc1ccccc1)NC(=O)c1csc([C@@H](C[C@H](C(C)C)N(C)C(=O)CNC(=O)[C@H]2CCCCN2C)OC(C)=O)n1`: the growth in the experiment with NCI-H23 lung is 31.7%; in the experiment on NCI-H226 lung, 69.9%; with NCI-H322M lung, 44.7%; with HOP-62 NSCLC, 23.5%; in the experiment on NCI-H460 lung, 5.98% (active); in the experiment on HOP-92 NSCLC, 47.5%. Besides, the growth in the experiment on NCI-H522 lung was -12.8% (active); in the experiment on A549/ATCC NSCLC, 16.4%; in the experiment with 786-0 renal it was 19.8%; with COLO 205 colon, -11.6% (active); in the experiment with DU-145 prostate it was 9.26% (active); in the experiment with K-562 leukemia it was 6.73% (active). Besides, the growth in the experiment on MALME-3M melanoma was 76.1%; in the experiment on MDA-MB-231 breast it was 14.5%; with RXF 393 renal it was -13.8% (active); in the experiment on SF-268 CNS, 46.6%; in the experiment on SF-295 CNS, 5.3% (active); with SF-539 CNS it was -8.42% (active). The growth with UACC-257 melanoma was 58.7%; in the experiment with M14 melanoma it was -20.9% (active).
Take `COC(=O)CC[C@H](Cc1ccccc1)NC(=O)c1csc([C@@H](C[C@H](C(C)C)N(C)C(=O)[C@@H](NC(=O)[C@H]2CCCCN2C)C(C)C)OC(C)=O)n1`: the growth in the experiment on NCI-H23 lung is 51%; with NCI-H226 lung, 83%; in the experiment with NCI-H322M lung, 51%; in the experiment with HOP-62 NSCLC it was 52.7%; in the experiment on NCI-H460 lung, 21.7%; with HOP-92 NSCLC, -1.54% (active). For the same compound, the growth is 9.28% (active) in the experiment with NCI-H522 lung; 40.4% with A549/ATCC NSCLC; 34.8% in the experiment with 786-0 renal; -49.7% (active) with COLO 205 colon; 39.1% in the experiment on DU-145 prostate; 24.4% with K-562 leukemia. Also, the growth with MALME-3M melanoma is 74.2%; with MDA-MB-231 breast, 36.8%; with RXF 393 renal, 69.6%; in the experiment on SF-268 CNS, 26.6%; with SF-295 CNS it was 32%; in the experiment on SF-539 CNS it was 9.4% (active). Moreover, the growth with UACC-257 melanoma is 66.6%; with M14 melanoma it was 20.2%.

The values above are taken from PubChem BioAssay (NCI).
